In PubChem BioAssay (EPA / NIEHS):
Inconclusive results are not listed. Activity calls are given as the source filed them. The calls were made as follows: active = hit-call score of the fitted dose curve at least 0.9, where 1 is the maximum; inconclusive = response in the unintended direction; inactive = score below 0.9.

Each molecule was assayed against Retinoic acid receptor RXR-alpha (Homo sapiens) (UniProt P19793) (assay: TOX21_TR_RXR_BLA_Antagonist_Followup_ratio: Tox21 Thyroid Hormone Receptor beta Retinoid X Receptor alpha (RXRa) Antagonism Beta-lactamase (BLA) Follow-Up Assay, Ratio (AID 2283972)).
Text: GeneBLAzer RXRa-UAS-bla HEK293T assay (RXRa-bla) (ThermoFisherScientific Catalog No. K1697) was run in qHTS 1536 well format as a secondary assay for specificity of response in the TOX21_TR_GH3_LUC_Agonist assay.TOX21_TR_RXR_BLA_Antagonist_Followup_ratio is an assay readout measuring reporter gene via receptor activity and designed using inducible reporter (beta lactamase induction) detected with GAL4 b-lactamase reporter gene. The signal is derived from the ratio of cleaved (ch2) to uncleaved (ch1) reporter gene substrate used as the measure of target activity.Data from the assay component TOX21_TR_RXR_BLA_Antagonist_Followup_ratio was analyzed into 1 assay endpoint. This assay endpoint, TOX21_TR_RXR_BLA_Antagonist_Followup_ratio, was analyzed in the positive analysis fitting direction relative to DMSO as the negative control and baseline of activity. Using a type of inducible reporter, loss-of-signal activity can be used to understand changes in the reporter gene as they relate to the gene RXRA. Furthermore, this assay endpoint can be referred to as a primary readout, because this assay has produced multiple assay endpoints and this ratio serves a reporter gene function to understand target activity. To generalize the intended target to other relatable targets, this assay endpoint is annotated to the nuclear receptor intended target family, where subfamily is non-steroidal.
Cell Media Required: Growth (90% DMEM/F-12, 10% Fetal Bovine Calf Serum, 100U/ml Penicillin, 100 ug/ml Streptomycin), Assay (10ng/mL sodium selenite, 10 ug/mL humanapo-transferrin, […] uM ethanolamine, 10 ug/mL insulin, 500 ug/mL bovine serum albumin (BSA))Assay Protocol: RXRa-bla cells were seeded at 2,500/well in 6 uL of the assay medium containing phenol red-free DMEM with 2% charcoal-stripped FBS in 1,536-well black-wall/clear-bottom plates (Greiner Bio-One North America) usinga Multidrop Combi dispenser. After5-h incubation at 37C/5% CO2 for cell attachment, 23 nL of follow-up compounds dissolved in DMSO, 11 concentrations in triplicate, and the positive control (9-cis retinoic acid) were transferred to the assay plates using a Pintool station. The assay plates were incubated at 37C/5% CO2 for 16h. One microliter of LiveBLAzer FRET-B/GCCF4-AM substrate (Life Technologies) was added to each well using an FRD. After 2-h incubation at room temperature, the fluorescence intensity was measured using an Envision plate reader (Perkin Elmer). Data were expressed as the ratio of 460:530 nm.

Retinoic acid receptor RXR-alpha (Homo sapiens), sequence (P19793 whole entry, looked up, the tested form may be a part): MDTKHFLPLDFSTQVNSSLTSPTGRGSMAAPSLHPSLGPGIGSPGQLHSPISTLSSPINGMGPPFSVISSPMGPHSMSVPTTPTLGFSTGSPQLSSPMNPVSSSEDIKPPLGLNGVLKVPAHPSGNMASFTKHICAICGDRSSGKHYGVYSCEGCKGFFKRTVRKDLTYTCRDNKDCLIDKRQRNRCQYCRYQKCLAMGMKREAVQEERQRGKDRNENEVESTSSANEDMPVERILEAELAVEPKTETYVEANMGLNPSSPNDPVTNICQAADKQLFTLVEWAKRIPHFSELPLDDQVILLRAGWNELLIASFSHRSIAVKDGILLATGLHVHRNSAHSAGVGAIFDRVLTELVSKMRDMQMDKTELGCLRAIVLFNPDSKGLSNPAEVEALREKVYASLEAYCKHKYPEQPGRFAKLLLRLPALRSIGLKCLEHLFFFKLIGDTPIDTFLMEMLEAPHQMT

Row | SMILES | outcome | AC50
1 | COc1cc(C(=O)NC2CCCNC2)cc(OC)c1OC (stereo unspecified) | inactive | 
2 | CCCCCCC[N+](CC)(CC)CCCCc1ccc(Cl)cc1 | inactive | 
3 | O=C1OC(OC(=O)c2cccnc2Nc2cccc(C(F)(F)F)c2)c2ccccc21 (stereo unspecified) | inactive | 
4 | COC(=O)Nc1nc2ccc(S(=O)c3ccccc3)cc2[nH]1 (stereo unspecified) | inactive | 
5 | NNc1nnc(Cc2ccncc2)c2ccccc12 | inactive | 
6 | O=C(O)c1cccnc1Nc1cccc(C(F)(F)F)c1 | inactive | 
7 | COc1ccc2c(c1)N(C[C@H](C)CN(C)C)c1ccccc1S2 | inactive | 
8 | CN1CCCC(CC2c3ccccc3Sc3ccccc32)C1 (stereo unspecified) | inactive | 
9 | O=C1c2ccccc2-c2n[nH]c3cccc1c23 | inactive | 
10 | CC(=O)O[C@@]12CO[C@@H]1C[C@H](O)[C@@]1(C)C(=O)[C@H](O)C3=C(C)[C@@H](OC(=O)[C@H](O)[C@@H](NC(=O)OC(C)(C)C)c4ccccc4)C[C@@](O)([C@@H](OC(=O)c4ccccc4)[C@H]21)C3(C)C | inactive | 
11 | COc1cc(NCc2ccc3nc(N)nc(N)c3c2C)cc(OC)c1OC |  | 1760 nM (active)
